According to publication PMC7862700, “An all-to-all approach to the identification of sequence-specific readers for epigenetic DNA modifications on cytosine”:

How the values were obtained:
Test in all cases: DAPPL (digital affinity profiling via proximity ligation, sequencing); 10 mM Tris-HCl pH 7.5, 50 mM NaCl, 1 mM DTT, 4% glycerol, room temperature, 30 min; GST-TFs on glutathione beads, 16-mer random dsDNA library, 0.1% formaldehyde crosslink after washing; high values mean tight binding
Conditions in all cases: protein: recombinant; tags: N-terminal GST; dsDNA, one strand shown
ELK1 = target: T1, ELK1 (Homo sapiens, UniProt P19419 1-428)
T1 sequence: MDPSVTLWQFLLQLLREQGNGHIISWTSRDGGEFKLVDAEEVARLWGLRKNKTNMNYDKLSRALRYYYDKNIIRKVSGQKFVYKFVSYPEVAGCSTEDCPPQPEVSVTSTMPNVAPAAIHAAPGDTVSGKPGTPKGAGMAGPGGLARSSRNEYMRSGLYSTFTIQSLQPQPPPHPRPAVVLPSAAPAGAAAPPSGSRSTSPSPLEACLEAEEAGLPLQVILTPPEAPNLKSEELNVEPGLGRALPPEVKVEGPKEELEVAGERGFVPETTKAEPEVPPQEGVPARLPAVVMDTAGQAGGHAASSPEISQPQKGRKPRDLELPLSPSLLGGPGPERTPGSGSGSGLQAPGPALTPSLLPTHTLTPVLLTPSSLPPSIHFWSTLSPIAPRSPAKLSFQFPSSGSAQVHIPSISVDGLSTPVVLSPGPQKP
Outline: (§1)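 Sequencing on an Illumina NextSeq500 followed washing, crosslinking with 0.1% formaldehyde, proximity ligation (BsaI/T4 ligase, 1 h, 37 °C) and PCR amplification of pools that had been incubated for 30 min at room temperature with 200 nmole of a random double-stranded 16-mer DNA library in Tris/NaCl/DTT/glycerol buffer. Each pool held DNA-barcoded human transcription factors, expressed in yeast as GST fusions and captured on glutathione beads, plus a tag-only sample. Binding signal is a hexamer's read frequency for a factor divided by its frequency in the tag-only sample.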

GABPA = target: T2, GABPA (Homo sapiens, UniProt Q06546 1-454)
T2 sequence: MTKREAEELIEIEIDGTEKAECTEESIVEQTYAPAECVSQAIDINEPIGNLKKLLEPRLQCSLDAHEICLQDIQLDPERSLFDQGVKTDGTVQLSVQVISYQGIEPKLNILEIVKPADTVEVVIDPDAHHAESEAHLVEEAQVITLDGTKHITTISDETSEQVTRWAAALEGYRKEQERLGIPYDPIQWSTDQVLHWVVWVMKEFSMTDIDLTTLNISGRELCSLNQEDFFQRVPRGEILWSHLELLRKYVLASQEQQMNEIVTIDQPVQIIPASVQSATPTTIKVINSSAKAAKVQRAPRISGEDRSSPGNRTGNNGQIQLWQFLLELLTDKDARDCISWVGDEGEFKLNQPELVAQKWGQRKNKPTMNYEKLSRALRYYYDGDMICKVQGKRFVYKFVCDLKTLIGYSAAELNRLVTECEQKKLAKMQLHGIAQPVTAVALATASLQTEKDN
Outline: as §1

ERG = target: T3, ERG (Homo sapiens, UniProt P11308 1-479)
T3 sequence: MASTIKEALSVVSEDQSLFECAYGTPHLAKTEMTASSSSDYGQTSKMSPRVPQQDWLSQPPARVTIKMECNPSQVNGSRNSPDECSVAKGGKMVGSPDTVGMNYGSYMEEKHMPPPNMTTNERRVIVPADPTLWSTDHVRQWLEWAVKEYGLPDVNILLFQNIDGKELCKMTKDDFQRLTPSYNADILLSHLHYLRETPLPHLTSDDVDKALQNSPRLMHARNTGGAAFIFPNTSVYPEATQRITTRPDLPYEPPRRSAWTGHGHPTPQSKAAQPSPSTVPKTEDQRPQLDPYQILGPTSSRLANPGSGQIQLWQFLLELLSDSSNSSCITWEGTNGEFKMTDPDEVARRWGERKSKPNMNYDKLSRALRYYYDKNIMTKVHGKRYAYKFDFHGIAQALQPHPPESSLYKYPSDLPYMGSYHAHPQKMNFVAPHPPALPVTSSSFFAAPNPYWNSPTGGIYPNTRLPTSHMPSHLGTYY
Outline: as §1

ELF1 = ELF1 (Homo sapiens, UniProt P32519 1-619)
Sequence of ELF1 (P32519 whole entry): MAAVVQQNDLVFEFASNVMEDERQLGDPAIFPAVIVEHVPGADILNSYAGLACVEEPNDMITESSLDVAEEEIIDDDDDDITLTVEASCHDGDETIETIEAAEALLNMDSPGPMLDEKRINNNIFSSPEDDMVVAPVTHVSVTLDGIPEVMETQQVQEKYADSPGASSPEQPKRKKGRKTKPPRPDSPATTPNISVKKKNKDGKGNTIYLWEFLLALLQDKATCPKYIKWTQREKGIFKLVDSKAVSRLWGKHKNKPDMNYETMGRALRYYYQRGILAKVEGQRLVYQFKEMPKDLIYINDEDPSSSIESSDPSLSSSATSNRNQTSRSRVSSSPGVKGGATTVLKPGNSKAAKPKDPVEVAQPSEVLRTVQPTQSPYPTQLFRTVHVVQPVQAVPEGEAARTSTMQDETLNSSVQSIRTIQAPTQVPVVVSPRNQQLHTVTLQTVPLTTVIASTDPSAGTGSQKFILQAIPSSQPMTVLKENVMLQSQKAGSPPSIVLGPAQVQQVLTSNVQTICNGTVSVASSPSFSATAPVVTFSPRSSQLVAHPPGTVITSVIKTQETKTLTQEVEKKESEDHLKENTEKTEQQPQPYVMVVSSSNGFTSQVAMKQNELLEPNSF
Outline: as §1

EHF = target: T4, EHF (Homo sapiens, UniProt Q9NZC4 1-300)
T4 sequence: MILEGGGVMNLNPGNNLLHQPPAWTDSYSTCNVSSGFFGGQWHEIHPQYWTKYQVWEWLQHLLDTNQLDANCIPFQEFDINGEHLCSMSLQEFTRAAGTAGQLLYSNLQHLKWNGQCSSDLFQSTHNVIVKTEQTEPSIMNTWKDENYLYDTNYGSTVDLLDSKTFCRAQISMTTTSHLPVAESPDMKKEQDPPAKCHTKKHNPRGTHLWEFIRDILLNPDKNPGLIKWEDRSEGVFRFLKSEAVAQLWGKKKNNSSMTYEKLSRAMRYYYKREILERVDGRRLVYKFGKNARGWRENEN
Outline: as §1

SPIB = SPIB (Homo sapiens, UniProt Q01892 1-262)
Sequence of SPIB (Q01892 whole entry): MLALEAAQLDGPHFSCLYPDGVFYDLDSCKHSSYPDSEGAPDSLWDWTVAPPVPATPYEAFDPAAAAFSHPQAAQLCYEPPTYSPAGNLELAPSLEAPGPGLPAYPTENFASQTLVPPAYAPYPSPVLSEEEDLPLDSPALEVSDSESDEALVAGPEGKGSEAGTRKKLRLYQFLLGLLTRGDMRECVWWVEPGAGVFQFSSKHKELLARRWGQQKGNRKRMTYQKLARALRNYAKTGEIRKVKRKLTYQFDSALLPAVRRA
Outline: as §1

FEV = target: T5, FEV (Homo sapiens, UniProt Q99581 1-238)
T5 sequence: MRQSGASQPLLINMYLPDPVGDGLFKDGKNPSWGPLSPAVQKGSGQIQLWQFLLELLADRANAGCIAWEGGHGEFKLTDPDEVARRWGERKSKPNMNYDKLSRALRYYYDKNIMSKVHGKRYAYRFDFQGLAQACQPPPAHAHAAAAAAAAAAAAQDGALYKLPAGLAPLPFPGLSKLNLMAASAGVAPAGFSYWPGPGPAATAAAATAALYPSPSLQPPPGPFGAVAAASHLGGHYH
Outline: as §1

ETV5 = ETV5 (Homo sapiens, UniProt P41161 1-510)
Sequence of ETV5 (P41161 whole entry): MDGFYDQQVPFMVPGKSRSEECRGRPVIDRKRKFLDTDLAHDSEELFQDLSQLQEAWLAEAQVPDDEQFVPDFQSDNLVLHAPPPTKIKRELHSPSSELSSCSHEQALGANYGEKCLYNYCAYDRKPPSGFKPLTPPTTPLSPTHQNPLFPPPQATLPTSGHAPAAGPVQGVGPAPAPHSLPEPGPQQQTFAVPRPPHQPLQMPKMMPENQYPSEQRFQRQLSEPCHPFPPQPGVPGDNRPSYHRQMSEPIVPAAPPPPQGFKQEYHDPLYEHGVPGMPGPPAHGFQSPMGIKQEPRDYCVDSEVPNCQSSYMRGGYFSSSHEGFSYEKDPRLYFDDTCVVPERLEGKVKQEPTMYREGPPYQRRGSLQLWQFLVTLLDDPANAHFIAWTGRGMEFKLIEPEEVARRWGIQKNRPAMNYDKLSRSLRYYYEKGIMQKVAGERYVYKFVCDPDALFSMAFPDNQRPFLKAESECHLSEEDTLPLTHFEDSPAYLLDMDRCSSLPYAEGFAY
Outline: as §1

ELF4 = ELF4 (Homo sapiens, UniProt Q99607 1-663)
Sequence of ELF4 (Q99607 whole entry): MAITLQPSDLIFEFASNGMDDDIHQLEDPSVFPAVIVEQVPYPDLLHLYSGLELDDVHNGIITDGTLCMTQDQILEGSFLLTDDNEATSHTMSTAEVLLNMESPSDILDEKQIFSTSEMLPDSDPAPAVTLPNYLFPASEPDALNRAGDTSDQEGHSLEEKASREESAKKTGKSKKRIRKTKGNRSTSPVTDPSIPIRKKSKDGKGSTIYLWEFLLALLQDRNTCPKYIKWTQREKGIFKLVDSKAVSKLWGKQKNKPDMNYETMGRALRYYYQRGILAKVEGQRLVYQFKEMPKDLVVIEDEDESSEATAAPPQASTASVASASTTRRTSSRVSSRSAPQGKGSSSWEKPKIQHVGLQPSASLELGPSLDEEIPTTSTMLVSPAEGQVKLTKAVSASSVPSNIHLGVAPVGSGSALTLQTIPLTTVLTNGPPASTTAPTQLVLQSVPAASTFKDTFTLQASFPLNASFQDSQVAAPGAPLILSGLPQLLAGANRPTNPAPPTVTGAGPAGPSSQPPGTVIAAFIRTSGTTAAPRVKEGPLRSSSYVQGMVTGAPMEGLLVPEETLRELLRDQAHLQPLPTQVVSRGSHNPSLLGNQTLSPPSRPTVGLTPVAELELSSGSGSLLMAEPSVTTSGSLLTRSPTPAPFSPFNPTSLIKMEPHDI
Outline: as §1

ELK4 = target: T6, ELK4 (Homo sapiens, UniProt P28324-2 1-405)
T6 sequence: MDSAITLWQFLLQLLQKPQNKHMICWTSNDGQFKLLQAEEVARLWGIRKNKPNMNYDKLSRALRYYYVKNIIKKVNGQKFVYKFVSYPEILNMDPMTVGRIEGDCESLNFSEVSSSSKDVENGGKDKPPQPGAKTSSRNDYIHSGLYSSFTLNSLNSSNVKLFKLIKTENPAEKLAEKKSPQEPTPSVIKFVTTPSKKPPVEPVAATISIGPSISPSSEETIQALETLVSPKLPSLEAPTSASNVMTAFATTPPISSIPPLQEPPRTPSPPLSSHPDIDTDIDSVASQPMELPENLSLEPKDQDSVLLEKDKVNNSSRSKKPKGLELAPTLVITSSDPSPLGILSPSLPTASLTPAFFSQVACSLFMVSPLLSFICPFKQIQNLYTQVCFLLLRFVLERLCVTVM
Outline: as §1

Question: For CCAACC, which binding signal (ELK1) is on record?
Answer: Its binding signal is 1.1 fold enrichment (6-mer frequency, TF over GST control).

Question: What about the binding signal (GABPA) of the same sequence?
Answer: The binding signal was 1.01 fold enrichment (6-mer frequency, TF over GST control).

Question: What about the binding signal (ERG) of the same sequence?
Answer: Its binding signal is 1.09 fold enrichment (6-mer frequency, TF over GST control).

Question: And the binding signal (ELF1)?
Answer: The binding signal was 1.16 fold enrichment (6-mer frequency, TF over GST control).

Question: What about the binding signal (EHF) of the same sequence?
Answer: Its binding signal is 1.04 fold enrichment (6-mer frequency, TF over GST control).

Question: And the binding signal (SPIB)?
Answer: The binding signal was 1.06 fold enrichment (6-mer frequency, TF over GST control).

Question: And the binding signal (FEV)?
Answer: The binding signal was 1.1 fold enrichment (6-mer frequency, TF over GST control).

Question: And the binding signal (ETV5)?
Answer: The binding signal was 1.01 fold enrichment (6-mer frequency, TF over GST control).

Question: And the binding signal (ELF4)?
Answer: Its binding signal is 1.15 fold enrichment (6-mer frequency, TF over GST control).

Question: And the binding signal (ELK4)?
Answer: The binding signal was 1.13 fold enrichment (6-mer frequency, TF over GST control).
